Source: PubChem BioAssay (The Scripps Research Institute Molecular Screening Center)
MITF inh: inhibitors of human MITF | AlphaScreen MITF homodimerization, bead proximity signal | 650,000 tested, 0.91% active | inhibition, % at 2.6 µM | O75030; in the data active means inhibition above about 50%;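 further: 0% = vehicle wells with protein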
TEAD-YAP inh: TEAD-YAP interaction inhibition | 640,000 tested, 1.4% active | HEK-TIYL cells, TEAD-Gal4/YAP UAS-luciferase luminescence | inhibition, % at 9.12 µM | AID 1259422; in the data active means inhibition above about 32%;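 further: 0% = median of test compound wells and 100% = reference inhibitor wells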
GPR151 activ: activators of human GPR151 | Q8TDV0 | PathHunter beta-arrestin GPR151 cells, luminescence | activation, % at 11.2 µM | 650,000 tested, 1% active | AID 1508602; in the data active means activation above about 4.9%;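 further: 0% = median of compound wells and 100% = cells with positive control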
FBW7 act: activators of human E3 ligase FBW7 | Q969H0 | 650,000 tested, 0.13% active | AlphaScreen FBW7–phospho-cyclin E peptide binding, activator screen | normalized activity (activation), % at 26.1 µM; in the data active means normalized activity above about 1.9%;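 further: purified mutant Fbw7 with reduced substrate affinity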
Target sequence (Q969H0 whole entry, looked up): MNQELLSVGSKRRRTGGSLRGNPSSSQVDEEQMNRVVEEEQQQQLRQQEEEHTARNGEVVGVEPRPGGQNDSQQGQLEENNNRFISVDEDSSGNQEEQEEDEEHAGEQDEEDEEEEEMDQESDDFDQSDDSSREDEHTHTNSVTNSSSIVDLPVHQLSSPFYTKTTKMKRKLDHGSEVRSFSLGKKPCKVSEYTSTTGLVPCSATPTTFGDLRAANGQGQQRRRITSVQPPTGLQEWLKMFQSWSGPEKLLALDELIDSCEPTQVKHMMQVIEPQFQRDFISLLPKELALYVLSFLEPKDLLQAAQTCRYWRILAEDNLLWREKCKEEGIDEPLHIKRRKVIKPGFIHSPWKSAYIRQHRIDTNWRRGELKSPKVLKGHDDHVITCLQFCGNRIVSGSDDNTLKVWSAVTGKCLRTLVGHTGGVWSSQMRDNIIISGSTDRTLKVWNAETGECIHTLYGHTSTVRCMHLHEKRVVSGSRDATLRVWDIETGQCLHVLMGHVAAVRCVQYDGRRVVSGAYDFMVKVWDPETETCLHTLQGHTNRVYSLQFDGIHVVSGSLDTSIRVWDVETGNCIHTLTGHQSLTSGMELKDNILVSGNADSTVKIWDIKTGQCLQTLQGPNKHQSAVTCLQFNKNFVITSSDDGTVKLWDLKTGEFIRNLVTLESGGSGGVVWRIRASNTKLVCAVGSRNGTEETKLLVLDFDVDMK
GPR151 confirm: human GPR151 activation, confirmation screen | AID 1508609 | GPR151 PathHunter beta-arrestin cells, luminescence, 90 min; % of EA-reagent control over plate median | activation, % at 11.2 µM | 6,700 tested, under 10 active | shares compounds with GPR151 activ;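 active means mean percent activation across replicates above the confirmation screen cutoff of 4.91%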
GPR119 ag: GPR119 activation, counter-screen for GPR151 activators; shares compounds with GPR151 activ; GPR119 PathHunter beta-arrestin cells, luminescence, 90 min; 0 = compound-well median, 100 = enzyme-acceptor control; activation, % at 11.2 µM; 6,700 tested, 0.3% active;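 active means mean percent activation in the counterscreen above 29.09%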;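 further: counterscreen on off-target GPR119 to flag nonselective hits from the GPR151 activator screen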
Numbers without * were called inactive; . = no result given; ! = a repeat was not active. An excerpt weighted towards active compounds, which were near 3.4% of everything screened.

SMILES	MITF inh	TEAD-YAP inh	GPR151 activ	FBW7 act	GPR151 confirm	GPR119 ag
C[C@H]1CC[C@@]2(OC1)O[C@H]1C[C@H]3[C@@H]4CC[C@@H]5C[C@@H](O)CC[C@]5(C)[C@H]4CC[C@]3(C)[C@H]1[C@@H]2C	8.7	8.7	5.6*!	0.3	0.6	-7.9
CCOC(=O)C1=C(C)N=c2s/c(=C\c3cccc(OCc4ccc([N+](=O)[O-])cc4)c3)c(=O)n2C1c1ccc(Cl)cc1 (configuration not stated)	3.2	-5.2	0.4	-0.1	.	.
COc1ccc(C(c2sc3nc(C)nn3c2O)N2CCOCC2)cc1 (configuration not stated)	7.1	-2.2	0.1	0.1	.	.
N/C(=N\OC(=O)c1ccccc1Cl)c1ncon1	4.9	19.9	-0.1	0.0	.	.
c1ccc2c(c1)OC[C@H](c1nc3ccc(-c4ccncc4)cc3[nH]1)O2	17.5	-30.6	-0.3	0.0	.	.
COC(=O)C1=CN(c2cccc(Cl)c2)C=C(C(=O)OC)C1c1cccs1	11.1	-8.0	-0.2	0.2	.	.
O=Cc1cn(CC(=O)NCCc2ccccc2)c2ccccc12	-3.8	12.7	7.0*	0.0	-0.7	-7.7
CC1=NN(c2ccc(Br)cc2)C(=O)/C1=C/c1ccc(C)s1	-2.2	2.9	7.5*	0.0	1.3	1.9
O=C(NCCCSc1ccc(Br)cc1)Nc1ncccn1	8.2	10.0	5.2*	0.3	0.9	7.2
CCOc1ccc(CCNS(=O)(=O)c2ccc3c(c2)OCCN3C(C)=O)cc1OCC	10.4	4.5	5.2*	1.2	0.1	-7.1
COc1cc(/C=C2\NC(=O)N(Cc3ccc(Cl)cc3)C2=O)cc(OC)c1O	-11.8	-6.2	-2.0	-0.4	.	.
CCc1c(C#N)c(N)nc(SCC(=O)c2cc3ccccc3oc2=O)c1C#N	1.1	-0.3	9.9*	-0.1	-0.4	15.4
c1nc(NC2CC2)c2[nH]c(N3CCOCC3)nc2n1	8.9	3.7	5.0*	-0.1	-0.7	0.8
COc1ccc(N2CCN(C3CCCN(C(=O)CCN4CCCCO4)C3)CC2)cc1 (configuration not stated)	5.8	-4.8	5.3*	0.0	1.0	9.9
COC(=O)c1cc(S(=O)(=O)N2CCC(C)CC2)ccc1F	18.1	6.9	11.5*	0.9	0.7	-4.2
NC(=O)COc1ccc(/C=C2/SC(=Nc3ccccc3)N(Cc3ccccc3)C2=O)cc1	2.1	-10.7	-1.0	-0.1	.	.
CC(C)(C)c1ccc(C(=O)N/N=C/c2ccc(O)c([N+](=O)[O-])c2)cc1	-2.7	-31.9	5.1*	0.0	0.1	0.3
CC(C)NC(=O)CSc1nnc(-c2cccnc2)n1CCc1ccccc1	6.2	4.2	9.5*	-0.1	1.8	13.3
FC(F)(F)c1ccccc1CN1CCN(Cc2ccc(Cl)cc2)CC1	41.0	-11.6	-0.9	0.3	.	.
CCOc1ccc(-c2ccc(OCCNC(=O)c3ccc(OC)cc3)nn2)cc1	0.6	-10.2	-1.6	0.1	.	.
CC(NC(=O)CCCn1c(=O)[nH]c2ccsc2c1=O)C12CC3CC(CC(C3)C1)C2 (configuration not stated)	1.6	-4.5	0.7	0.1	.	.
CCOc1cccc2cc(-c3cn4cc(C)ccc4n3)c(=O)oc12	9.3	-36.0	10.5*	0.1	-1.2	-17.1
CCc1ccccc1-n1c(SCC(=O)NC)nnc1-c1cccnc1	15.4	1.3	7.6*	0.1	0.4	2.9
Cc1ccc(C(=O)Oc2cc(N)n(S(=O)(=O)c3ccc(C)cc3)n2)cc1	10.3	-12.8	1.1	0.2	.	.
CCCCNC(=O)NS(=O)(=O)c1ccc(C)cc1	14.8	-0.4	6.1*!	0.3	0.5	1.7
SMILES	MITF inh	TEAD-YAP inh	GPR151 activ	FBW7 act	GPR151 confirm	GPR119 ag
CC(C)CC(=O)Nc1ccc(C#N)cc1	-7.3	7.9	2.6	0.0	.	.
CCN1C(=O)C(CC(=O)Nc2ccc(OC)cc2)N(Cc2cccs2)C1=S (configuration not stated)	1.4	-0.7	5.9*	-0.1	1.1	9.0
Cc1nc(N2CCOCC2)nc2c1CCC2	6.8	-11.2	10.4*	0.1	-0.9	-10.2
COc1cc(CN2CCCCCCC2)cc(OC)c1O	22.4	-3.3	0.2	0.3	.	.
COC(=O)c1cc(OC)c(OC)cc1NC(=O)c1ccccc1C	13.6	2.5	9.7*	0.2	1.1	-6.3
O=C(Cc1cccc(C(F)(F)F)c1)Nc1ccccc1	-18.9	9.8	1.2	-0.1	.	.
COc1ccc(C2/C(=C(/O)c3ccc([N+](=O)[O-])cc3)C(=O)C(=O)N2CCCCCC(=O)O)cc1 (configuration not stated)	-7.7	3.4	-0.4	-0.1	.	.
Fc1ccccc1-c1nc(Nc2ccc(C(F)(F)F)cc2)c2ccccc2n1	-11.8	4.4	2.2	0.0	.	.
COc1ccc(-n2c(SCC(=O)Nc3ccc(C(C)C)cc3)nc3n[nH]c(C)c3c2=N)cc1	7.6	17.2	1.3	-0.1	.	.
CCNS(=O)(=O)c1ccc(NC(=O)c2ccccc2OCC)cc1	18.7	7.5	0.0	0.6	.	.
CC(=O)OC1NC(=O)NC1OC(C)=O (configuration not stated)	8.4	4.6	-0.3	-0.2	.	.
O=C(CNCCc1ccccc1)Nc1ccccc1N1CCCCCC1	24.5	-8.5	3.2	-0.2	.	.
COc1ccc(/C=N/NC(=O)COc2cccc(C)c2)cc1O	1.4	1.6	14.1*	-0.1	0.6	-2.2
N#Cc1c(NC(=O)c2nn3c(C(F)(F)F)cc(-c4cccs4)nc3c2Cl)sc2c1CCCCC2	6.8	-2.8	0.0	-0.1	.	.
CCN(CC)C(=O)CSc1nnc2c3c4c(sc3ncn12)CCCC4	0.0	-53.2	-0.9	1.6	.	.
COC(=O)C(C)N1C(=O)S/C(=C/c2cccn2C)C1=O (configuration not stated)	11.2	-7.0	5.5*	-0.1	-0.2	5.5
COc1ccc(OC)c(C2C(C(=O)Nc3ccccn3)=C(C)Nc3ncnn32)c1 (configuration not stated)	5.3	-5.8	1.1	0.0	.	.
COc1cc(C(=O)NCc2nnc(SCC(=O)N3CCc4ccccc43)n2-c2cccc(C(F)(F)F)c2)cc(OC)c1OC	19.1	3.1	-0.3	0.0	.	.
COc1ccc(-c2cnc(NCCCO)nc2)cc1	4.0	-14.3	-1.7	0.1	.	.
CCN1CCN(C(=O)NCc2noc3ccc(C)cc23)CC1	6.9	9.1	-0.7	-0.1	.	.
Oc1c(C(Nc2nccs2)c2ccco2)ccc2cccnc12 (configuration not stated)	20.1	5.8	1.4	-0.3	.	.
CCSc1nc(-c2ccco2)nc2c1c(=O)n(C)c(=O)n2C	16.1	9.4	6.3*	0.0	0.6	5.7
C1=CCC(CN2CCN(C3CCCC3)CC2)CC1 (configuration not stated)	32.8	-5.8	5.1*	0.0	0.8	13.2
COc1cccc(C(=O)CSc2nnc(-c3cccnc3)o2)c1	7.8	-5.9	0.8	-0.1	.	.
COC(=O)c1c(OCc2ccccn2)cc(=O)n2c1CCN(C(=O)c1ccccc1C)CC2	-15.3	-1.5	-1.0	-0.3	.	.
